Measurements published in PubChem BioAssay AID2284061 (EPA ToxCast).
Results filed as inconclusive are left out. Active and inactive are the calls of the source. How the source made its calls: active means hit-call score of the fitted dose curve at least 0.9, where 1 is the maximum; inconclusive means response in the unintended direction; inactive means score below 0.9.

What follows are compounds tested against human Akt3 (PKBgamma) AGC Kinase, AKT3 (gene 10000) (UniProt Q9Y243) (assay: ERF_FR_ENZ_hAKT3: Eurofins (ERF) Enzymatic Radiometric [Km ATP] KinaseProfiler LeadHunter Assay for human Akt3 (PKBgamma) AGC Kinase).
Sequence of human Akt3 (PKBgamma) AGC Kinase, AKT3 (gene 10000) (Q9Y243 whole entry, looked up): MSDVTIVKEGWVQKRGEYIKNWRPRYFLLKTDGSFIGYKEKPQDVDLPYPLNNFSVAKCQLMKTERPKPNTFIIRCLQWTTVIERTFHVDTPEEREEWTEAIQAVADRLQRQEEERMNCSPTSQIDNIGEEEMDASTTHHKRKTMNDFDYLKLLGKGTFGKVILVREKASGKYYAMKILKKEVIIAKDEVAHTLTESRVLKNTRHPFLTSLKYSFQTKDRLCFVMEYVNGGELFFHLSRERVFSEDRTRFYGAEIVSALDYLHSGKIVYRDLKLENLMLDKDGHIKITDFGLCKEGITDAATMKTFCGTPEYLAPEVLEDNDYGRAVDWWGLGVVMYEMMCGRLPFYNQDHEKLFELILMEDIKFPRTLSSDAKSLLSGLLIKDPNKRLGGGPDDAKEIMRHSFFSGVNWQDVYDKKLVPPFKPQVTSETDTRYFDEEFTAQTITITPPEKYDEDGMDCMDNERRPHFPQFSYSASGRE
Protocol: ERF_FR_ENZ_hAKT3 is a biochemical, single-readout assay that uses extracted gene-proteins in a cell-free assay. Measurements were taken 0.5 hour after chemical dosing in a 96-well plate. See Akt3 (PKBgamma) Human AGC Kinase Enzymatic LANCE Assay [Km ATP], Cerep.ERF_FR_ENZ_hAKT3 is an assay component calculated from the ERF_FR_ENZ_hAKT3 assay. It is designed to measure enzyme activity using a type of enzyme reporter as detected by fluorescence intensity with LANCE technology.Data from the assay component ERF_FR_ENZ_hAKT3 was analyzed at the assay endpoint, ERF_FR_ENZ_hAKT3, in the positive analysis fitting direction relative to DMSO as the negative control and baseline of activity. Using a type of enzyme reporter, loss-of-signal activity can be used to understand changes in enzymatic activity as they relate to gene AKT3. To generalize the intended target to other relatable targets, this assay endpoint is annotated to the kinase intended target family, where the subfamily is serine/threonine kinase.
PKBb (h) is incubated with 8 mM MOPS pH 7.0, 0.2 mM EDTA, 30 uM […], 10 mM MgAcetate and [g- 33P]-ATP (specific activity and concentration as required). The reaction is initiated by the addition of the Mg/ATP mix. After incubation for 40 minutes at room temperature, the reaction is stopped by the addition of phosphoric acid to a concentration of 0.5%. […]

SMILES	outcome
COc1cc(CCC(=O)CC(=O)CCc2ccc(O)c(OC)c2)ccc1O	inactive
O=C(/C=C/c1ccc(O)cc1)CC(=O)/C=C/c1ccc(O)cc1	inactive
